Laboratory results from the supplement of paper PMC3334620.
Whole data set: some 33,000 sequences, median “E-score (-0.5 to 0.5)” near -0.016, cut for the highest 2% near 0.32. The sample as a whole holds a higher share of the highest values than the screen did.

These sequences were tested against T1, Stp1 (UniProt B3LFK1) (assay: PBM E-score (8-mer binding enrichment) (E-score (-0.5 to 0.5)); higher = stronger / more preferred TF binding). Conditions: protein concentration: 200 nM; construct: GST-full length.
T1 sequence: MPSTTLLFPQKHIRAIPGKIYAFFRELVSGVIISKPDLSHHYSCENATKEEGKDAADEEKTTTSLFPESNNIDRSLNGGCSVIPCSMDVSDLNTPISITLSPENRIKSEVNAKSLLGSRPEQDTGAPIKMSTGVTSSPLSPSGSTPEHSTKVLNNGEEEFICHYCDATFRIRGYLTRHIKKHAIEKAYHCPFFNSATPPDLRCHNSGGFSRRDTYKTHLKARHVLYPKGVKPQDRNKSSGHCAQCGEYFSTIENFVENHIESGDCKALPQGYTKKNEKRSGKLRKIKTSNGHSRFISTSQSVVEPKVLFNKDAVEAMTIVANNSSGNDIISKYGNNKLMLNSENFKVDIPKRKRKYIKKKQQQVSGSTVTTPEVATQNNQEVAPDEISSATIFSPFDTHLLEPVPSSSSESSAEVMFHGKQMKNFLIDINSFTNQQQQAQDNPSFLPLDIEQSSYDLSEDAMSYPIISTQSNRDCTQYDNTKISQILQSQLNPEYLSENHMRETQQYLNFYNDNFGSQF
Method in brief: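 PURExpress in vitro transcription/translation supplied GST-tagged yeast transcription factors, either full-length or DNA-binding domain. Applied at about 100-200 nM to universal all-10-mer Agilent arrays double-stranded by primer extension, the bound protein was detected with fluorescent anti-GST. E-scores, modified Wilcoxon-Mann-Whitney statistics, were given by the Universal PBM Analysis Suite to ungapped eight-base words pooled with their reverse complements after masliner normalisation.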
With AGTCAAGA the “PBM E-score” value was -0.0455. CGCCGCAA was tested, and the “PBM E-score” value was 0.421. With AATATGCG the “PBM E-score” value was 0.114. With AGCCGCCG the “PBM E-score” value was 0.361. With ACAGGCAC the “PBM E-score” value was -0.047. ACAGAGAA was tested, and the “PBM E-score” value was -0.0516. In the case of CGGCACCC, the “PBM E-score” value is reported as 0.338. In the case of TAGCCGGA, the “PBM E-score” value is reported as -0.0486. With ATTGCGCC the “PBM E-score” value was 0.308. In the case of CCCCGTAA, the “PBM E-score” value is reported as -0.0389. With ATTGCGCA the “PBM E-score” value was -0.0299. ATGGCTTG was tested, and the “PBM E-score” value was -0.0553. With AAGCTGTG the “PBM E-score” value was -0.106. In the case of AGAGAGTC, the “PBM E-score” value is reported as -0.173. For CGGCGAAG, the “PBM E-score” value was 0.292. For ACCGCGCG, the “PBM E-score” value was 0.209. With CGCACGCA the “PBM E-score” value was -0.00526. ACAAGGCT was tested, and the “PBM E-score” value was 0.198. In the case of CCGGCGGA, the “PBM E-score” value is reported as 0.0459. In the case of AGGCTCAG, the “PBM E-score” value is reported as -0.0826. For AACCGCGC, the “PBM E-score” value was 0.167. In the case of AAGCGCCT, the “PBM E-score” value is reported as 0.272. CGCCTTAC was tested, and the “PBM E-score” value was 0.405. AAAGCCAC was tested, and the “PBM E-score” value was 0.123. With ACGCACGC the “PBM E-score” value was 0.265. With AATAAATA the “PBM E-score” value was 0.35. With CTCGACAA the “PBM E-score” value was -0.0792. In the case of ACGCCACA, the “PBM E-score” value is reported as 0.295. With CCCACGGC the “PBM E-score” value was 0.417. CAACGGCC was tested, and the “PBM E-score” value was 0.173. In the case of AAAGCCTC, the “PBM E-score” value is reported as 0.204. AAAAGGCG was tested, and the “PBM E-score” value was 0.34. With CACCTCAA the “PBM E-score” value was 0.0958. CAGACGGA was tested, and the “PBM E-score” value was 0.0941. AGACACGA was tested, and the “PBM E-score” value was -0.124. With AGACATTC the “PBM E-score” value was -0.19. For CAATAAAG, the “PBM E-score” value was 0.217. GTAGGTCA was tested, and the “PBM E-score” value was -0.249.
